Only some compounds are listed: those with a hit (about 31% of all), similar ones and a draw of the others.
PLAP act: PLAP enzyme activators, biochemical, luminescence, HTS; 96,000 tested, 1.2% active; Alkaline phosphatase, placental type (Homo sapiens), P05187; purified PLAP enzyme, luminescent substrate read-out; active compounds read high; activation fold at 20 µM; in the data active means activation fold above about 2
Target sequence (P05187 whole entry, looked up): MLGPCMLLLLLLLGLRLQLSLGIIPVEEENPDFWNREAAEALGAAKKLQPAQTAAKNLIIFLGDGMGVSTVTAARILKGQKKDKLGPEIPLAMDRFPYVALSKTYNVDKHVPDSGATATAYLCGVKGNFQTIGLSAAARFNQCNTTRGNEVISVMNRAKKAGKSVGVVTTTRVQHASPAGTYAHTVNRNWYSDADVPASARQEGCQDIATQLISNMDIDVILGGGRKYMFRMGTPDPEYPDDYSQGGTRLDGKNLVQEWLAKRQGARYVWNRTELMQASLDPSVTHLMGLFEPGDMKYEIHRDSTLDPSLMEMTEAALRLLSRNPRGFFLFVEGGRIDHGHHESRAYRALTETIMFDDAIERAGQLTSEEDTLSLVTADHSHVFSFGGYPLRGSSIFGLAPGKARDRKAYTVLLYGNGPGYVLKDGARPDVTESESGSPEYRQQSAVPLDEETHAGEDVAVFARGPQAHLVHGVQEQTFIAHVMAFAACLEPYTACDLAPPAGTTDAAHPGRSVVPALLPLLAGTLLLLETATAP
CYP2C19 activ: human CYP2C19 activators, primary screen, biochemical, luminescence; recombinant CYP2C19, luciferin-H EGE luminescence; active compounds read high; 0 = fully inhibited enzyme, 1 = untreated enzyme; AID 1025, 2008; activation factor at 5 µM; 96,000 tested, under 10 active;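 active means activation factor of at least 2 at 5 µM in the primary screen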
CYP2C9 inh: blockers of cytochrome P450 2C9 activity – biochemical, luminescence, ADME assay, primary screen | P11712 | CYP2C9 Supersomes, luciferin-H conversion | inhibition, % at 5 µM | 96,000 tested, 20% active | AID 777, 2007;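 active means blocking of liver enzyme CYP2C9 beyond about 50% at 5 µM, limit read from the data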
CYP2C19 inhib: blockers of cytochrome P450 2C19 activity – biochemical, luminescence, ADME assay, primary screen; P33261; CYP2C19 Supersomes, luciferin-H EGE luminescence, 30 min; 96,000 tested, 21% active; inhibition, % at 5 µM; AID 778, 2007;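 active means CYP2C19 inhibition above a set limit at 5 µM in the primary screen, cut at about 50% in these data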
CYP2C9 act: human CYP2C9 activators, primary screen, biochemical, luminescence; recombinant CYP2C9, luciferin-H conversion; active compounds read high; factor 1 = untreated enzyme, 0 = blocked; activation factor at 5 µM; 96,000 tested, 1.4% active;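 active means activation factor of 2 or more for CYP2C9 at a 5 µM dose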
Of the large screens only hits and unclear results are named; the others gave an inactive call.

Cc1c(NC(=O)c2ccc(CN3CCc4ccccc4C3)cc2)c(=O)n(-c2ccccc2)n1C	none
CSc1nnc2c3ccccc3c3ccccc3c2n1	none
O=C(NC1CCCCCC1)C1CCCN(S(=O)(=O)c2cccs2)C1 (stereo not drawn)	CYP2C9 inh 77
Cc1cccc(NC(=O)c2ccccc2OCC(=O)c2ccccc2)c1	CYP2C9 inh 72.6, CYP2C19 inhib 57.7
CCCCn1c(SCC(=O)Nc2nnc(C)s2)nnc1-c1ccoc1C	CYP2C9 inh 81
COc1ccc(S(=O)(=O)N2CCC(C(=O)N3CCCC3)CC2)cc1	none
CCN(c1ccccc1)S(=O)(=O)c1ccc(OCc2c(C)noc2C)cc1	CYP2C9 inh 86, CYP2C19 inhib 72
CC(C)CCOC(=O)C1[C@H]2C(=O)N(Cc3cccs3)C[C@]23C=C[C@H]1O3 (stereo partly drawn)	none
CCC(=O)NCCc1c[nH]c2ccccc12	none
CC(C)NC(=O)CSCc1cccc(Br)c1	none
CC(C)c1nc(NCC2CCCO2)c(C#N)c2c1COC(C)(C)C2 (stereo not drawn)	CYP2C9 inh 82, CYP2C19 inhib 54
C=CCn1c(NCc2ccc3c(c2)OCO3)nc2ccccc21	CYP2C9 inh 72.6, CYP2C19 inhib 94.7
Cc1ccc(OCc2nnc(SCC(=O)c3cccc([N+](=O)[O-])c3)n2C)cc1	none
C=CCN=C(NC#N)SCC(=O)NCc1ccccc1	CYP2C19 inhib 50.7
COC(=O)C1CCN(Cc2ccc(C)cc2)CC1	CYP2C19 inhib 85
O=C(CCc1nc(-c2ccccc2F)no1)NCCN1CCc2ccccc2C1	CYP2C19 inhib 60
COc1cccc(NC(C)C(=O)N2CC(C)OC(C)C2)c1 (stereo not drawn)	none
O=C(NNC1=C(C(=O)C(F)(F)F)CCC1)c1ccc(Cl)cc1	CYP2C9 inh 50
COc1ccc(CCNS(=O)(=O)c2ccc3c(c2)CCN3C(=O)CCC(=O)O)cc1OC	none
COc1ccc(OC)c(NC(=O)CNC(=O)Cn2cnc3ccccc3c2=O)c1	none
O=C(Cc1cn2ccsc2n1)Nc1nc2c(s1)CN(Cc1ccccc1)CC2	none
O=C1OCCC1Sc1nnc(-c2ccc(Br)cc2)o1 (stereo not drawn)	CYP2C19 inhib 62.1
COc1cccc2c(=O)n(CC(=O)NC3CCCCC3)ccc12	CYP2C9 act 2.2
COc1ccc(C(=O)c2ccc(OC)c(OC)c2)cc1	none
CCc1ccc2[nH]c(=O)c(CN(Cc3ccccc3)C(=O)Nc3ccccc3OC)cc2c1	CYP2C9 inh 90, CYP2C19 inhib 86
COc1ccc(C(=O)NCc2nnc(SCC(=O)Nc3cc(C)cc(C)c3)o2)cc1OC	none
Cc1ccccc1NC(=O)c1ccc(C)c(S(=O)(=O)Nc2ccccn2)c1	none
CCOC(=O)C1CCCN(c2c(Nc3ccc(OCC)cc3)c(=O)c2=O)C1 (stereo not drawn)	none
O=C(COC(=O)c1cccc(C(=O)OCC(=O)NC2CCCCC2)n1)NC1CCCCC1	none
COc1ccc(C(=O)CSc2nnc(-c3ccco3)n2CC2CCCO2)cc1 (stereo not drawn)	none
CCn1c(C(=O)N2CCCC(C(=O)NCCc3ccc(C)cc3)C2)cc2sccc21 (stereo not drawn)	CYP2C9 inh 50
NS(=O)(=O)c1ccc(CCNc2cc(=O)n(Cc3ccc(F)cc3)c(=O)[nH]2)cc1	none
CC1Cc2ccccc2N1C(=O)CSc1nnnn1C1CCCC1 (stereo not drawn)	CYP2C9 inh 57.5
CC1CCCCC1NC(=O)C1CCN(C(=O)c2sccc2-n2cccc2)CC1 (stereo not drawn)	none
CCOC(=O)c1c(C)sc2c1N(C(=O)CN(CC)CC)c1cc(Cl)ccc1S2	CYP2C9 inh 70.4, CYP2C19 inhib 70.2
O=C(Nc1cccc2cccnc12)c1cccnc1	CYP2C9 act 2.1
Cc1occc1-c1nnc(SCC(=O)N2CCOCC2)n1CCc1ccccc1	none
COc1ccc(NC(=O)C2CCCCN2N)cc1OCC(C)C (stereo not drawn)	CYP2C19 inhib 94
CCOc1ccccc1C1C(C#N)=C(N)Oc2cc(N)ccc21 (stereo not drawn)	CYP2C9 inh 70, CYP2C19 inhib 76
CCC(=O)c1ccc(OCCSc2ncccn2)cc1	none
CCOC(=O)N1CCN(S(=O)(=O)c2cccc3cccnc23)CC1	CYP2C19 inhib 91, CYP2C9 act 3.3
Cc1ccccc1-c1coc2cc(O)ccc2c1=O	CYP2C9 act 2.5
c1ccc(-c2nn3c(Cn4nnc5ccccc54)nnc3s2)cc1	none
COc1ccccc1CNC(=O)CN(c1ccc(C)cc1)S(=O)(=O)c1c(C)nn(C)c1C	CYP2C9 inh 80.6, CYP2C19 inhib 70.3
Cc1c(NC(=O)c2cc3ccccc3oc2=O)c(=O)n(-c2ccccc2)n1C	none
CCOC(=O)Cn1c(=O)oc2cc(S(=O)(=O)NCCC(C)C)ccc21	CYP2C9 inh 80.2
O=C(NCCCN1CCN(c2cccc(Cl)c2)CC1)C1CCC(=O)N1Cc1ccccc1Cl (stereo not drawn)	none
CCN(c1ccccc1)S(=O)(=O)c1ccc(F)cc1C	CYP2C19 inhib 67
CCn1cc(-c2cc(C(F)(F)F)n3nc(C(=O)O)cc3n2)c(C)n1	none
COC(=O)C1=C(C)NC(C)=C(C(=O)OC)C1c1ccc2ccccc2n1	CYP2C9 inh 50, CYP2C19 inhib 77
COc1ccc(C(=O)/C=C/Nc2cccc(O)c2)cc1	none
C=CCn1c(SCC(=O)c2cc(C)n(CC3CCCO3)c2C)nnc1-c1ccccc1 (stereo not drawn)	CYP2C19 inhib 73
COc1ccc(CCC(=O)N2CCN(S(=O)(=O)c3ccc4ccccc4c3)CC2)cc1	none
CN(C(=O)C1CCOC1)c1nnc(-c2ccncc2)s1 (stereo not drawn)	CYP2C19 inhib 98
Cc1ccc(-c2nc(SCC(=O)N(C)C3CCS(=O)(=O)C3)[nH]c2-c2ccc(C)cc2)cc1 (stereo not drawn)	none
O=C1c2ccccc2S(=O)(=O)N1CC(O)COc1ccc(Br)cc1 (stereo not drawn)	CYP2C9 inh 69, CYP2C19 inhib 100
COc1ccc(C2C(C(N)=O)=C(C)Nc3nc(-c4cccc(Cl)c4)nn32)cc1OC (stereo not drawn)	CYP2C19 inhib 56
CC1CCCN(C(=O)CN2C(=O)c3ccccc3C2=O)C1 (stereo not drawn)	none
O=C(CCc1ccccc1)Nc1ccc2c(c1)OCCO2	none
COc1ccc(-c2cc(C(=O)OCC(=O)N3CCCC3)c3ccccc3n2)cc1	CYP2C9 inh 78, CYP2C19 inhib 50
C=CCn1c(CSc2nc3ccccc3s2)n[nH]c1=S	CYP2C19 inhib 50
CC1(c2ccc3noc(-c4ccc(Cl)cc4)c3c2)OCCO1	none
O=C(C[n+]1cc2ccccc2c2ccccc21)c1ccccc1	CYP2C9 inh 72, CYP2C19 inhib 55 (no result: PLAP act)
C=CCn1c(SCCOC)nc2c1c(=O)[nH]c(=O)n2C	none
CN(Cc1ccccc1)C(=O)CCC(=O)N(C)Cc1ccccc1	none
